Assays:
Assay type in all cases: functional
[1] = target: Solute carrier family 2, facilitated glucose transporter member 1 (Homo sapiens) (UniProt P11166); test: ST_JUDE_LEISH: Cytotoxicity at 2uM final concentration against transgenic Leishmania Mexicana promastigotes LmGLUT1 that are glucose transport deficient and complemented with the human glucose transporter GLUT1. Activity is measured by DNA content using SYBR green in vitro
[2] = target: Hexose transporter 1 (Plasmodium falciparum) (UniProt O97467); test: ST_JUDE_LEISH: Cytotoxicity at 2uM final concentration against transgenic Leishmania Mexicana promastigotes LmPfHT that are glucose transport deficient and complemented with the Plasmodium falciparum hexose transporter. Activity is measured by DNA content using SYBR green in vitro
[3] = target: Glucose transporter (Leishmania mexicana) (UniProt O61059); test: ST_JUDE_LEISH: Cytotoxicity at 2uM final concentration against transgenic Leishmania Mexicana promastigotes LmGT2 that are glucose transport deficient and complemented with the L. Mexicana glucose transporter 2. Activity is measured by DNA content using SYBR green in vitro

Solute carrier family 2, facilitated glucose transporter member 1 (Homo sapiens), sequence (P11166 whole entry): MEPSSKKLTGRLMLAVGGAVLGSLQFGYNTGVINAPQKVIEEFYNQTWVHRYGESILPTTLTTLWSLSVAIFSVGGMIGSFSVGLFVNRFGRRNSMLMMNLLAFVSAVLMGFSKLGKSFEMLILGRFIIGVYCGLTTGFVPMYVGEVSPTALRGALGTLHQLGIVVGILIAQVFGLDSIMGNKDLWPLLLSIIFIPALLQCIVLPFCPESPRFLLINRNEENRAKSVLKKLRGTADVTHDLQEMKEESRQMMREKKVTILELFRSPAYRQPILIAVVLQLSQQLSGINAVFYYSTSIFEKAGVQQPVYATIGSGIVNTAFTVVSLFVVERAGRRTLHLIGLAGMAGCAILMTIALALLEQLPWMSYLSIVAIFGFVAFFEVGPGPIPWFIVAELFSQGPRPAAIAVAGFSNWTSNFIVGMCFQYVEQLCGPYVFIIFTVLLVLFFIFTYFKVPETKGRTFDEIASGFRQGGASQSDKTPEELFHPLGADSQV

Row | SMILES | inhibition [1] [%] | inhibition [2] [%] | inhibition [3] [%]
1 | O=C(Nc1cccc(-c2ccc(-c3nc4cc(F)ccc4[nH]3)cc2)c1)c1ccoc1 | 1.01 | 1.14 | -0.42
2 | CCC(C)c1cnc2nc(N)nc(N)c2c1C (stereo not given) | 1.18 | 1.66 | 2.42
3 | CN(C)CCCNC(=O)c1ccccc1Sc1ccccc1C#N | 0.79 | 1.43 | 1.54
4 | CCC(CC)n1cc2c(ccc3nc(N)nc(N)c32)n1 | -1.92 | -0.91 | -4.05
5 | CN1CCC(N(C)C(=O)C=Cc2cn(-c3ccccc3)nc2-c2cc3ccccc3o2)CC1 | 3 | 1.17 | -0.25
6 | COc1cc(C(=O)NC2CC(C)(C)NC(C)(C)C2)ccc1-c1cc2cc(Cl)c(Cl)cc2[nH]1 | 1.69 | -0.26 | 2.02
7 | CCCc1ccc(-c2csc(NC(=O)c3ccc([N+](=O)[O-])o3)n2)cc1 | 78.4 | 77.8 | 37.8
8 | O=C(/C=C/c1ccc(Cl)c(Cl)c1)NCCCCCN1CCC(CCCNC(=O)Nc2ccc(C(F)(F)F)cc2)CC1 | -1.43 | -2.93 | -1.92
9 | COc1ccccc1CN1CCC(CNC(=O)c2cc(-c3cccc(C(F)(F)F)c3)cs2)C1 (stereo not given) | 0.96 | 1.45 | 1.94
10 | COc1ccc(-n2nc(C)c3c2NC(=O)CC3c2ccccc2OCc2ccccc2F)cc1 (stereo not given) | 11.7 | 11.4 | 9.27
11 | CCOc1cc(C(C)C)ccc1C1CCN(CCCCNC(=O)c2ccc(NC(=O)c3ccc(Cl)cc3)cc2)CC1 | 3.78 | 4.23 | 2.65
12 | COc1ccc(Br)cc1/C=C/C(=O)Nc1ccc2c(c1)CCCN(C)C2 | 0.84 | 3.78 | 3.56
13 | CCN(CC)CCCNc1nccc(N(C)c2ccc(NC(=O)Nc3cc(C(F)(F)F)ccc3F)cc2)n1 | 11.7 | 9.93 | 11.9
14 | O=C(NC1CCC(CCN2CCc3ccc(-c4cnccn4)cc3CC2)CC1)c1cccc(-n2cccn2)c1 (stereo not given) | 10.2 | 7.38 | 8.56
15 | COc1ccc(N2CCN(c3nc(N)c4cc(OC)c(OC)cc4n3)CC2C)cc1 (stereo not given) | 0.19 | 1.45 | -0.49
16 | Cc1cc(N[C@@H](CC(C)C)C(=O)NCc2cccc(F)c2)nc(Nc2ccccc2)n1 | 4.15 | 2.87 | 1.1
17 | CCCN1CCC(c2c[nH]c3ccc(NC(=O)Nc4cccc(Cl)c4Cl)cc23)CC1 | 3.84 | 2.45 | 4.47
18 | O=C(Nc1cccc(CN2CCCN(Cc3ccc4c(c3)OCO4)CC2)c1)c1ccc2ccccc2c1 | 1.49 | 1.31 | -7.63
19 | O=C(Cc1c[nH]cn1)Nc1cccc(-c2cccc(-c3nc4cc(C(F)(F)F)ccc4[nH]3)c2)c1 | 9.44 | 12.1 | 10.4
20 | CCc1cc2c(Sc3nnc(N)s3)ncnc2s1 | 2.44 | 0.05 | -5.69
21 | COc1ccc(Nc2nccc(NCCNC(=O)Nc3ccccc3F)n2)cc1 | 2.23 | 3.75 | -0.4
22 | COc1ccc(NC(=O)Nc2ccc(-c3cccc(-c4nc5cccc(C)c5[nH]4)c3)cc2)cc1 | -1.37 | -1.2 | -0.2
23 | Cc1ccnc(NC(c2ccc(Cl)c([N+](=O)[O-])c2)c2ccc3cccnc3c2O)c1 (stereo not given) | 0.43 | -0.87 | -1.39
24 | CC(Cc1ccc(OCCN2CCN(c3cccc(Cl)c3)CC2)cc1)NCC(O)c1cccc(Cl)c1 (stereo not given) | 0.3 | 0 | 1.82

Row | SMILES | inhibition [1] [%] | inhibition [2] [%] | inhibition [3] [%]
25 | Cc1[nH]c2c(NCc3ccc(F)cc3)nccc2c1C | 4.48 | 4.33 | 2.57
26 | CC1(C)NC(N)=NC(=N)N1OCc1cc(Cl)c(Cl)cc1CON1C(=N)N=C(N)NC1(C)C | 3.89 | 2.37 | 0.54
27 | CC(C)(C)NS(=O)(=O)c1cc(C(=O)N2CCC(CCN3CCC(C(=O)c4ccc(F)cc4)CC3)(c3cccc(F)c3)CC2)c(Cl)cc1F | 7.28 | 9.1 | 5.52
28 | CC(C)CN1CCN(c2nc(C#N)c3c(c2C(=S)NC2CCCCC2)CC(C)(C)OC3)CC1 | 0.49 | -1.31 | -1.75
29 | Cc1cccc2nc(-c3cccc(-c4cccc(NC(=O)COc5ccccc5C(N)=O)c4)c3)[nH]c12 | -0.32 | 3.3 | 2.14
30 | CN(C)CCC1CCCc2ccc(NC(=O)Nc3ccc(-c4ccncc4)c4ccccc34)cc21 (stereo not given) | 4.29 | 1.03 | -0.88
31 | O=C(c1ccco1)N1CCN(c2ccc([N+](=O)[O-])c(NC3CC3)c2)CC1 | 0.6 | 0.13 | -1.35
32 | O=C(/C=C/c1ccccc1O)N1CCC(CCN2CCC(c3c[nH]c4ccccc34)CC2)CC1 | -5.26 | -3.35 | -2.57
33 | O=C1OC2(CCN(Cc3cccc(-c4ncc[nH]4)c3)CC2)CN1CCNCc1ccccc1 | 1.81 | 1.4 | -0.76
34 | COc1ccc2c(NN=Cc3ccccc3F)ccnc2c1 | 3.28 | 2.8 | 2.7
35 | CC(C)(C)OC(=O)N1CCC(C2CCN(C(=O)OC(C)(C)C)CC2)CC1 | -2.91 | -1.6 | -1.48
36 | Cc1nnsc1C(=O)Nc1cccc(-c2ccc(-c3nc4cc(C(F)(F)F)ccc4[nH]3)cc2)c1 | 1.55 | 2.49 | -1.08
37 | COc1cc(Cc2cnc(N)nc2N)cc(OCCCc2cc(OCc3ccccc3)no2)c1OC | 10 | 8.52 | 8.73
38 | CN(C)Cc1c(O)ccc2[nH]c(-c3ccc(F)cc3F)nc12 | 1.13 | 1.4 | -1.59
39 | COc1ccc2nccc([C@@H](O)CN3CCC(NC(=O)c4ccc(-c5ccc(C#N)cc5)cc4)CC3)c2c1 | 1.89 | 1.64 | 3.25
40 | CCc1nc2nc(C)cc(Nc3cc(C)cc(C)c3)n2n1 | 3.06 | 2.04 | 3.36
41 | CCN(CC)CCNc1ccnc2c3ccccc3n(C)c12 | -1.54 | 0.22 | -0.19
42 | COc1cc2c(cc1C(F)(F)F)N(C(=O)Nc1cc(F)c(F)c(-c3cccnc3)c1)CC2 | 10.1 | 1.42 | -4.39
43 | CCOC(=O)CCCOc1cc(Cc2cnc(N)nc2N)cc(OC)c1OC | 6.94 | 5.94 | 7.18
44 | COCCN1CCC(N(Cc2ccc(-c3ccc(C(F)(F)F)cc3)cc2)C(=O)Cn2c(CCc3cccc(F)c3F)cc(=O)c3c2CCC3)CC1 | -2.35 | -0.63 | -2.32
45 | COc1ccc(C2CC(=O)C3=C(C2)NC(C)=C(C(=O)OC(C)C)C3c2cccc(O)c2)cc1OC (stereo not given) | 4.15 | 1.12 | 1.71
46 | O=C(NCCCCN1CCC(c2ccc(Br)cc2)CC1)c1ccc(NC(=O)c2ccc(Cl)cc2)cc1 | -0.29 | 0.2 | -1.89
47 | Cc1[nH]c(C)c(-c2ccc(OCc3cc(C(F)(F)F)cc(C(F)(F)F)c3)nc2)c(=O)c1Br | 10.1 | 10.2 | 2.99
48 | CS(=O)(=O)CCNCc1cccc(-c2ccc3c(Nc4ccc(Oc5cccnc5)cc4)ccnc3c2)c1 | -1.35 | -1.49 | -3

Row | SMILES | inhibition [1] [%] | inhibition [2] [%] | inhibition [3] [%]
49 | C[C@@H](CC1CCCCC1)OC(=O)N(C)[C@@H]1CCN(C#N)C1 | 14.6 | 10.3 | 10.5
50 | O=C(Cn1c(CCc2cccc(F)c2F)nc(=O)c2ccccc21)N(CCN1CCCC1)Cc1ccc(-c2ccc(C(F)(F)F)cc2)cc1 | 0.45 | 0.38 | -4.3
51 | CCN(CC)CCOc1ccc(C(O)(C#CC(O)(c2ccccc2)c2ccc(OCCN(CC)CC)cc2)c2ccccc2)cc1 (stereo not given) | -1.1 | -2.58 | 1.94
52 | CN(C)c1ccc2c(c1)Sc1cc(N(C)C)ccc1N2C(=O)CCCC(=O)O | 5.15 | 1.94 | -0.96
53 | CCOC(=O)c1ccc(NC(=O)N[C@@H](Cc2ccccc2)C(=O)NC2CCN(Cc3ccc(O)cc3)C2)cc1 (stereo not given in full) | -1.09 | 1.43 | -7.4
54 | COc1ccc(OC)c(-c2ccc(=O)n(CC(=O)Nc3cccc4ccccc34)n2)c1 | 12.4 | 11.6 | 6.44
55 | CC(=O)Nc1ccc(C(=O)Nc2cccc(-c3ccc(-c4nc5ccccc5[nH]4)cc3)c2)cn1 | 4.19 | 3.31 | 5.92
56 | Cn1ccnc1-c1nc2ccccn2c1NCC(=O)Nc1ccccc1N1CCCCC1 | -1.68 | -2.15 | 0.02
57 | CCOC(=O)c1cn(CC)c2cc(N3CCCCC3)c(F)cc2c1=O | 3.39 | 3.64 | 4.37
58 | CC[C@H](C)CNC(=O)c1cncc(-c2ccc(CN(C)C3CCN(C)CC3)cc2)c1 | 3.57 | 3.62 | 5.08
59 | CCOC(=O)c1c(NC(NC(=O)c2ccc(C(C)(C)C)cc2)C(Cl)(Cl)Cl)sc2c1CCCC2 (stereo not given) | 10.5 | 8.72 | 9.68
60 | COc1ccc(Nc2nccc(-c3ccc4c(-c5ccsc5)cnc(N)c4c3)n2)cc1 | 1.99 | 7.26 | 6.65
61 | CN(C)C(=O)CC(=O)NCc1cccc(Cl)c1 | 6.99 | 6.27 | 7.23
62 | COc1ccccc1-c1csc(C(=O)NCC2CCN(Cc3ccc(C(C)(C)C)cc3)C2)c1 (stereo not given) | 1.44 | 0.16 | 0.22
63 | c1cc(CN2CCC(CCN3CCCCC3)CC2)cc(-c2cccc(-c3nc4ccccc4[nH]3)c2)c1 | 2.17 | 2.55 | 3.39
64 | CCCNC(=O)c1cncc(-c2ccc(CNC(CC)c3ccccc3)cc2)c1 (stereo not given) | -0.02 | 0.28 | -0.14
65 | CS(=O)(=O)c1ccc(CCNCc2ccc(-c3ccc(CN(C(=O)c4ccc(Cl)nc4)C4CCN(Cc5ccccc5)CC4)cc3)nc2)cc1 | 4.37 | 3.39 | 1.67
66 | Cc1noc(C)c1-c1cccc(CNCc2cccc(-c3cccc(-c4nc5cc(C(F)(F)F)ccc5[nH]4)c3)c2)c1 | 0.14 | 1.85 | 0.61
67 | O=C(NCc1ccc(F)cc1)Nc1ccc(-c2ccc(-c3nc4ccccc4[nH]3)cc2)cc1 | 1.28 | -0.46 | 0.75
68 | O=C(/C=C/c1ccc(Cl)cc1)NCCCCCN1CCCC(C(=O)Nc2ccc(Cl)cc2)C1 (stereo not given) | 3.89 | 5.61 | 3.7
69 | Cc1ccc(C)c(C2CCN(CCCCNC(=O)c3ccc(NC(=O)c4ccc(Cl)cc4)cc3)CC2)c1 | -1.18 | 0.21 | 0.05
70 | Cc1cccc(CN2CCC(CNC(=O)c3cc4c(-c5ccccc5F)nn(C)c4s3)CC2)c1 | 4.22 | 3.22 | 2.82

— ChEMBL document CHEMBL3433997, “St. Jude Leishmania screening dataset” (2016)
